We go through twelve compounds from PubChem BioAssay (NCATS).

The structures appear in SMILES notation. Records with an inconclusive call do not appear. Calls of active or inactive are those of the source. Calls follow the shape of the dose curve; as a rule, active = well fitted inhibition curve with a large enough effect; inconclusive = small, poorly fitted or top-dose-only effect; inactive = flat fitted curve, though single readings scatter.
% is scaled to controls: 0 for no effect and ±100 for the full control effect; potency is read from the fitted curve at half-maximal effect.

A short description of this assay: P-glycoprotein substrates identified in KB-8-5-11 adenocarcinoma cell line, qHTS therapeutic library screen (AID 1346987). Also: nearly all actives have a fitted effect of over 65% in size. Conditions: KB-8-5-11 (P-gp overexpressing) viability, CellTiter-Glo, 72 h; series mostly up to 44.5 µM; activity change, negative = cytotoxicity: at the top concentration. The gist of the method:
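Human cervical adenocarcinoma KB-8-5-11 cells, selected in colchicine to over-express P-gp and assayed without it, were exposed for 72 h to titrated compounds. An ATP-based luminescent viability signal gave AC50.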
On to `CC1OC(O[C@H]2[C@@H](O)C[C@@]3(C)C([C@H](O)C[C@]4(C)C3CC=C3C5CC(C)(C)CC[C@]5(C(=O)OC5OC(CO)C(O)C(O)C5OC5OCC(OC6OCC(OC7OCC(O)C(O)C7O)C(O)C6O)C(OC6OCC(O)(CO)C6O)C5O)CC[C@]34C)[C@]2(C)CO)C(O)C(O)C1O` (some centres not stated), for which the activity change, negative = cytotoxicity was 1.18% [at 9.29 µM] (inactive).

On to `CCCCNC(=O)[C@@H]1Cc2ccccc2N1C(=O)[C@@H](N)CC`, for which the outcome was inactive. In the case of `C1CCN2CC3C[C@@H](CN4CCCC[C@@H]34)[C@H]2C1`, the outcome was inactive.

`CC(=O)c1c(O)cc2c(c1C)C(=O)CC(O)C2` (configuration not stated): the outcome was inactive. Turning to `COc1cc(/C=C/CO)ccc1O[C@@H]1O[C@H](CO)[C@@H](O)[C@H](O)[C@H]1O`, the “activity change, negative = cytotoxicity” value is 9.81% (inactive). Take `CC/C=C\C[C@H]1C(=O)C=C[C@@H]1CCCCCCCC(=O)O`: the compound was called inactive. For the compound `CCc1nc(C(N)=O)c(Nc2ccc(N3CCC(N4CCN(C)CC4)CC3)c(OC)c2)nc1NC1CCOCC1`, the Potency was 5.7 µM (active). Regarding `C=CC1(C)CC(OC(=O)C(=C)C(O)COC(C)=O)C(C(=C)C(=O)OC)C(O)C1C(=C)CO` (configuration not stated), the “outcome” value was “inactive [at 17.3 µM]”. For the compound `Cc1[nH]cnc1C1CCN(c2nc3cccc4c3n2CCC4=O)CC1`, the call was inactive. As for `COc1ccccc1CC(C(=O)O)N(C)C(=O)c1ccccc1` (configuration not stated), the “activity change, negative = cytotoxicity” value was 7.3% (inactive). Same read-out and setting: the result for `COc1ccccc1-n1c(SCC(=O)Nc2nc3ccc(C)cc3s2)nc2c(c1=O)SCC2` reads -3.59% [at 17.3 µM] (inactive); that for `CC[C@H]1OC(=O)[C@H](C)[C@@H](OC2C[C@@](C)(OC)[C@@H](O)[C@H](C)O2)[C@H](C)[C@@H](OC2O[C@H](C)C[C@H](NC)[C@H]2O)[C@](C)(O)C[C@@H](C)CN(C)[C@H](C)[C@@H](O)[C@]1(C)O` (some centres not stated), 2.19% (inactive).
